A selection: hits, their analogues and other compounds. The true share with any hit is near 3.3%.
Sm TGR block – qHTS Assay for the Inhibitors of Schistosoma Mansoni Peroxiredoxins; Schistosoma mansoni thioredoxin glutathione reductase (TGR), Q962Y6; purified TGR, DTNB reduction, TNB absorbance 405 nm; Potency, µM (doses to about 114 µM), hits mostly inhibitors; actives 3% (n = 360,000); note: nearly all actives have a fitted effect of over 60% in size
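TGR 20 nM + NADPH 100 uM (dispensed conc.), cpd preinc 15 min RT; start with NADPH (500 uM addition) then DTNB (15 mM addition). Kinetic TNB absorbance, 405 nm filter. Four-parameter Hill fit across titration.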
RE007 growth inh – qHTS Assay for Inhibitors of the HIV-1 protein Vpr; S. pombe RE007 Vpr strain, BacTiter-Glo ATP luminescence, 24 h; Potency, µM (highest dose often 92.2 µM), actives largely listed as inhibitors; actives 0.21% (n = 360,000); AID 651644, 2012; active = well fitted falling curve with a large enough effect; inconclusive = small, poorly fitted or top-dose-only effect; inactive = no such curve, though single readings can be large or run the other way; note: nearly all actives have a fitted effect of over 50% in size
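Fission yeast RE007 carrying one integrated HIV-1 vpr copy, seeded at OD 0.01 in PMG+AL medium with 23 nL pinned compound. Grown 24 h at 30 degrees; viability read by BacTiter-Glo luminescence after 5 min.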
AmpC detergent – qHTS Inhibitors of AmpC Beta-Lactamase (assay with detergent). actives 0.041% (n = 370,000). P00811. AmpC hydrolysis of nitrocefin, absorbance 480 nm, 0.01% Triton. Potency, µM (highest dose often 114 µM), usual class: inhibitors. AID 485294, 2010; note: nearly all actives have a fitted effect of over 25% in size
Target sequence (P00811 whole entry, looked up): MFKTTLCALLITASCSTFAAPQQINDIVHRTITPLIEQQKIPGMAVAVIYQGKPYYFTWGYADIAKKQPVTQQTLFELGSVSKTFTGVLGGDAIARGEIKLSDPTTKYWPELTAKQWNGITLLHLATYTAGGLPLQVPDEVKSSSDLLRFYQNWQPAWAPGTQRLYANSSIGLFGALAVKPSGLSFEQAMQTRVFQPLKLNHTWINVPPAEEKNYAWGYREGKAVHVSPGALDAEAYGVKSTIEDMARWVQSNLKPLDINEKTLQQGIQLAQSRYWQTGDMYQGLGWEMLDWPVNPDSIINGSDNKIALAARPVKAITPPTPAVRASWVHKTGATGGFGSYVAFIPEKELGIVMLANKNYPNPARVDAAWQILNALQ
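AmpC (5.3 nM in the dispensed reagent) in 20 mM phosphate pH 7.0 with 0.01% (detergent screen) or 0.0001% Triton X-100 was preincubated with compounds for 15 min at room temperature. Nitrocefin was then added from an 800 uM solution, and hydrolysis was followed at 480 nm.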
TbPYK inhibitor – qHTS of Trypanosoma Brucei Inhibitors; TbPYK enzyme, Kinase-Glo Plus ATP luminescence, 45 min; actives 0.12% (n = 410,000); Potency, µM (doses to about 76.8 µM), usual class: inhibitors; pyruvate kinase (Trypanosoma brucei), Q57TT1; note: nearly all actives have a fitted effect of over 50% in size
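Activity of T. brucei pyruvate kinase was followed by Kinase-Glo Plus luminescence after the enzyme reacted 45 min at room temperature with 130 uM ADP (final) and substrate. Test compounds were added before ADP at multiple concentrations.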
SARS PLP yeast – qHTS of Yeast-based Assay for SARS-CoV PLP; S. cerevisiae expressing SARS-CoV PLpro, growth rescue; Potency, µM (top dose mostly 32.9 µM), actives largely listed as activators; actives 0.19% (n = 330,000); calls by dose curve; note: nearly all actives have a fitted effect of over 55% in size
AmpC inh no detg – qHTS Inhibitors of AmpC Beta-Lactamase (assay without detergent); AID 485341, 2010; actives 0.52% (n = 330,000); AmpC nitrocefin hydrolysis, absorbance 480 nm, 0.0001% Triton; Potency, µM (highest dose often 57.1 µM), actives largely listed as inhibitors; P00811; note: nearly all actives have a fitted effect of over 20% in size
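AmpC (5.3 nM in the dispensed reagent) in 20 mM phosphate pH 7.0 with 0.01% (detergent screen) or 0.0001% Triton X-100 was preincubated with compounds for 15 min at room temperature. Nitrocefin was then added from an 800 uM solution, and hydrolysis was followed at 480 nm.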
Hits are given with their value; [ ] = dose if it differs, or a comment. Unless noted, calls come from the whole dose curve; as a rule, active = well fitted curve in the direction sought with a large enough effect; inconclusive = small, poorly fitted or top-dose-only effect, or another doubt; inactive = no such curve, though single readings can be large; an effect the other way counts as inactive or inconclusive.

Results for O=[N+]([O-])c1cccc(-c2n[nH]c(=S)n2-c2ccc(Br)cc2)c1 ?
Sm TGR block: 0.79µM; RE007 growth inh: inactive; AmpC detergent: inactive; TbPYK inhibitor: inconclusive; SARS PLP yeast: inactive; AmpC inh no detg: inactive

What do the screens show for `O=C(c1cccs1)N1CCN(c2ccc(F)cc2)CC1`?
Sm TGR block: inactive; RE007 growth inh: inactive; AmpC detergent: inactive; TbPYK inhibitor: inactive; SARS PLP yeast: inactive; AmpC inh no detg: inactive

Results for O=S(=O)(c1ccccc1)N1CCC2(CCN(c3ncccn3)CC2)CC1 ?
TbPYK inhibitor: inactive

Results for Cc1cccc(-n2c(CCn3nc(C)c([N+](=O)[O-])c3C)n[nH]c2=S)c1 ?
Sm TGR block: inactive; RE007 growth inh: inactive; AmpC detergent: inactive; TbPYK inhibitor: 8.9µM; SARS PLP yeast: inactive; AmpC inh no detg: inactive

Results for COc1ccc(C(=O)n2cc(C(=O)c3cc(C)ccc3O)cn2)cc1 ?
Sm TGR block: inactive; RE007 growth inh: inactive; AmpC detergent: inactive; TbPYK inhibitor: inactive; SARS PLP yeast: inactive; AmpC inh no detg: inactive

What do the screens show for `Cc1c(C(=O)Oc2cccc3cccnc23)oc2ccccc12`?
Sm TGR block: inactive; RE007 growth inh: 40µM; AmpC detergent: inactive; TbPYK inhibitor: inactive; SARS PLP yeast: inactive; AmpC inh no detg: inactive

What do the screens show for `CCOC(=O)Cc1csc(NC(=O)c2ccc(Br)o2)n1`?
Sm TGR block: inactive; RE007 growth inh: inactive; AmpC detergent: inactive; TbPYK inhibitor: inactive; SARS PLP yeast: inactive; AmpC inh no detg: inactive

What do the screens show for `O=C(O)Cc1ccc(C(=O)c2ccccc2)s1`?
Sm TGR block: inactive; RE007 growth inh: inactive; AmpC detergent: inactive; TbPYK inhibitor: inactive; SARS PLP yeast: inactive; AmpC inh no detg: inactive

How did Cc1ccc(C2C=C(c3ccccc3)Nc3nc(N4C(=O)CCC4=O)nn32)cc1 (stereo not drawn) do in these assays?
Sm TGR block: 22µM; RE007 growth inh: inactive; AmpC detergent: inactive; TbPYK inhibitor: inactive; SARS PLP yeast: inactive; AmpC inh no detg: inactive[2.29 µM]

Results for COc1ccc(Cn2c(CNS(=O)(=O)c3ccc4c(c3)CCCC4)nc3cccnc32)cc1 ?
Sm TGR block: inactive; AmpC detergent: inactive; TbPYK inhibitor: inactive

What do the screens show for `CCOCC(=O)Nc1nc2ccccc2s1`?
Sm TGR block: 35µM; RE007 growth inh: inconclusive; AmpC detergent: inactive; TbPYK inhibitor: inactive; SARS PLP yeast: inactive; AmpC inh no detg: inactive

What do the screens show for `Cc1c2c(=O)n(-c3nc4ccccc4s3)nc-2cc(O)n1Cc1ccccc1`?
Sm TGR block: inactive; RE007 growth inh: inactive; AmpC detergent: inactive; TbPYK inhibitor: inactive; SARS PLP yeast: inactive; AmpC inh no detg: 15.8µM

How did CC(C)c1cc[n+](-c2nc([O-])sc2C=O)cc1 do in these assays?
Sm TGR block: inconclusive; RE007 growth inh: inactive; AmpC detergent: inactive; TbPYK inhibitor: 28µM; SARS PLP yeast: inactive; AmpC inh no detg: inactive

How did O=C(Cn1nc(-c2ccccc2)nc(Cc2ccccc2)c1=O)Nc1ccccc1 do in these assays?
Sm TGR block: inactive; AmpC detergent: inactive; TbPYK inhibitor: inactive

Results for Cn1cnnc1SCC(=O)N1N=C2/C(=C/c3ccco3)CCCC2C1c1ccco1 (stereo not drawn) ?
Sm TGR block: 45µM; RE007 growth inh: inactive; AmpC detergent: inactive; TbPYK inhibitor: inactive; SARS PLP yeast: inactive; AmpC inh no detg: inactive

How did Cc1cccc(CSc2nc3c(c(-c4cccs4)c2C#N)CN(C)CC3)c1 do in these assays?
Sm TGR block: inactive; RE007 growth inh: inactive; AmpC detergent: inconclusive; TbPYK inhibitor: inactive; SARS PLP yeast: inactive; AmpC inh no detg: inactive

What do the screens show for `Cc1ccc(S(=O)(=O)CNC(=O)c2ccccc2)cc1`?
Sm TGR block: 20µM; RE007 growth inh: inactive; AmpC detergent: inactive; TbPYK inhibitor: inactive; SARS PLP yeast: inactive; AmpC inh no detg: inactive

How did CCCn1c2ccccc2c2cnn(CC(=O)Nc3ccc(C)cc3Br)c(=O)c21 do in these assays?
Sm TGR block: inactive; AmpC detergent: inactive; TbPYK inhibitor: inactive

Results for O=C(c1[nH]ncc1-c1cccc(Br)c1)C1CO1 (stereo not drawn) ?
Sm TGR block: 11.2µM; RE007 growth inh: inactive; AmpC detergent: inactive; TbPYK inhibitor: inactive; SARS PLP yeast: inactive; AmpC inh no detg: inactive

What do the screens show for `COc1ccc2c(c1)c(C(O)CN1CCC3(CC1)OCCO3)c(C)n2C` (stereo not drawn)?
Sm TGR block: 25µM; AmpC detergent: inconclusive; SARS PLP yeast: inactive; AmpC inh no detg: inactive

How did Cc1cc(NC(=O)c2ccc(F)cc2F)n(-c2nc3ccccc3[nH]2)n1 do in these assays?
Sm TGR block: inactive; RE007 growth inh: inactive; AmpC detergent: inactive; TbPYK inhibitor: inactive; SARS PLP yeast: inactive; AmpC inh no detg: inactive

Results for COCC1=C(C(=O)OC(C)OC(=O)OC(C)C)N2C(=O)C(NC(=O)/C(=N\OC)c3csc(N)n3)C2SC1 (stereo not drawn) ?
TbPYK inhibitor: inactive

What do the screens show for `Cc1cccc(Nc2cc(C)nc3nc(Cc4ccc(Cl)cc4)nn23)c1`?
Sm TGR block: inactive; AmpC detergent: inactive; TbPYK inhibitor: inactive

How did CCCc1cc(NC(=O)COC(=O)c2ccc(O)cc2O)n(-c2ccccc2)n1 do in these assays?
RE007 growth inh: inactive; TbPYK inhibitor: inactive; SARS PLP yeast: inactive; AmpC inh no detg: inactive

What do the screens show for `Cc1[nH]c2ccccc2c1C(=O)CCl`?
Sm TGR block: 2µM; RE007 growth inh: inactive; AmpC detergent: inactive; TbPYK inhibitor: inactive; SARS PLP yeast: inactive; AmpC inh no detg: inactive

Results for CC(C)Sc1oc(-c2ccco2)nc1S(=O)(=O)c1ccc(F)cc1 ?
Sm TGR block: 18µM; RE007 growth inh: inactive; AmpC detergent: inactive; TbPYK inhibitor: inactive; SARS PLP yeast: inactive; AmpC inh no detg: inactive

How did Cc1ccc(CNC(=O)C2c3ccccc3C(=O)N(C)C2c2c[nH]c3ccccc23)o1 (stereo not drawn) do in these assays?
Sm TGR block: 50.1µM; RE007 growth inh: inactive; AmpC detergent: inactive; TbPYK inhibitor: inactive

Source: PubChem BioAssay
